# Unmarked numbers belong to inactive results. Results filed as inconclusive are left out. The list shows a part of the results. Entries that show only a call come without a potency. Calls of active or inactive are those of the source. Unless noted, calls follow the shape of the dose curve; as a rule, active = well fitted curve in the direction sought with a large enough effect; inconclusive = small, poorly fitted or top-dose-only effect, or another doubt; inactive = no such curve, though single readings can be large; an effect the other way counts as inactive or inconclusive.
# What was measured:
# [1] = biological target: Rap guanine nucleotide exchange factor 3 (Homo sapiens) (UniProt O95398); experiment: Confirmatory qHTS for agonist of cAMP-regulated guanine nucleotide exchange factor 3 (EPAC1) (AID 1645881); also: nearly all actives have a fitted effect of over 75% in size; also: potency is read from the fitted curve at half-maximal effect;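 as to activation: EPAC1 catalysed release of BODIPY-GDP from Rap1B seen as fluorescence loss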
# [2] = biological target: Rap guanine nucleotide exchange factor 4 (Homo sapiens) (UniProt Q8WZA2); experiment: Confirmatory qHTS for agonist of cAMP-regulated guanine nucleotide exchange factor 4 (EPAC2) (AID 1645884);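 also: nucleotide exchange releases bodipy-GDP from Rap1 and this lowers its fluorescence; nearly all actives have a fitted effect of over 65% in size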; also: potency is read from the fitted curve at half-maximal effect
# [3] = biological target: Rap guanine nucleotide exchange factor 4 (Homo sapiens) (UniProt Q8WZA2); experiment: Confirmatory qHTS for antagonist of cAMP-regulated guanine nucleotide exchange factor 4 (EPAC2) (AID 1645885); also: nearly all actives have a fitted effect of over 25% in size; also: potency is read from the fitted curve at half-maximal effect
# [4] = biological target: Rap guanine nucleotide exchange factor 3 (Homo sapiens) (UniProt O95398); experiment: Counterscreen qHTS for antagonist of cAMP-regulated guanine nucleotide exchange factor 3 (EPAC1) (AID 1645888);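 also: fluorescence loss as bound BODIPY-GDP is released from Rap1B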
# Outline: (§1)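 Rap1B–BODIPY-GDP (250 nM) with 50 uM GDP; compounds pin-transferred to 9.74 nM–152 uM final (activator) or from 7.32 nM upwards (inhibitor). Fluorescence Ex/Em 480/540 nm read at 5 and 30 min, then after adding cAMP or buffer, at room temperature.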
# [5] = biological target: Rap guanine nucleotide exchange factor 3 (Homo sapiens) (UniProt O95398); experiment: Counterscreen qHTS for agonist of cAMP-regulated guanine nucleotide exchange factor 3 (EPAC1) (AID 1645889); also: nearly all actives have a fitted effect of over 40% in size; also: potency is read from the fitted curve at half-maximal effect
# Outline: as §1
# [6] = biological target: Tyrosyl-DNA phosphodiesterase 1 (Homo sapiens) (UniProt Q9NUW8); experiment: Confirmation Assay for Inhibitors of Tyrosyl-DNA Phosphodiesterase (TDP1) (AID 489007); details: recombinant human TDP1 enzymatic activity, dose-response; also: potency is read from the fitted curve at half-maximal effect; nearly all actives have a fitted effect of over 40% in size
# Outline: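 Compounds are preincubated 15 min at room temperature with 1 nM recombinant human Tdp1. The reaction starts on adding 15 nM FITC-phosphotyrosine DNA substrate, runs 5 min, and is detected by AlphaScreen beads after 10 min.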
# [7] = qHTS for Inhibitors of Plasmodium falciparum (GB4) proliferation (AID 504315); also: nearly all actives have a fitted effect of over 50% in size
# Outline: (§2)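 Parasite growth measured as SYBR Green DNA fluorescence (ex 485, em 535 nm) after overnight lysis following 72 h culture at 37 °C, 0.3% parasitemia, 2.5% hematocrit. Values normalized against DMSO and 0.29 uM artemisinin controls, with plate-stack correction.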
# [8] = qHTS for Inhibitors of Plasmodium falciparum (CP250) proliferation (AID 504320)
# Outline: as §2
# [9] = biological target: Tumor susceptibility gene 101 protein (Homo sapiens) (UniProt Q99816); experiment: qHTS Assay for Iinhibitors of HIV-1 Budding by Blocking the Interaction of PTAP/TSG101: Hit Validation (AID 651600); also: nearly all actives have a fitted effect of over 70% in size; also: potency is read from the fitted curve at half-maximal effect
# Outline: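 Compounds are added to the Tsg101 binding domain (10 uM final) in pH 7.5 HEPES buffer. FITC-PTAP peptide follows at 50 nM final. After 20 min at r.t., polarized FITC emission is measured.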
# [10] = biological target: Glucocorticoid receptor (Homo sapiens) (UniProt P04150); experiment: GR-GFP Redistribution (AID 450;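 active = compounds whose dose series gives a full or clear partial fitted curve of increased nuclear translocation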; also: potency is read from the fitted curve at half-maximal effect); details: U2OS GR-GFP nuclear translocation, laser cytometry, 2 h
# [11] = biological target: Lysosomal acid glucosylceramidase (Homo sapiens) (UniProt P04062); experiment: Glucocerebrosidase-p2 (AID 348; in the data active = potency below about 10 µM; also: potency is read from the fitted curve at half-maximal effect); details: purified GBA, blue fluorogenic substrate, 40 min
# Outline: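 Normal human glucocerebrosidase (0.2 nM) with blue fluorogenic substrate (80 uM final) in citrate/phosphate pH 5.9 with 10mM sodium taurocholate, 0.01% tween-20; 40 min RT, NaOH/glycine stop; fluorescence Ex 365/Em 440; AC50 from a titration from 0.6 nM upwards.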
# [12] = biological target: Cytochrome P450 1A2 (Homo sapiens) (UniProt P05177); experiment: p450-cyp1a2 (AID 410; calls by dose curve; also: potency is read from the fitted curve at half-maximal effect)
# Outline: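 O-Demethylation of luciferin 6' methyl ether by human CYP1A2 is monitored as luciferase luminescence. Substrate sits at Km (100uM); enzyme is 20nM. Values are scaled to 57 uM furafylline as maximal inhibition.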
# [13] = biological target: Glucocorticoid receptor (Homo sapiens) (UniProt P04150); experiment: GR-EFC Redistribution (AID 451; calls by dose curve; also: potency is read from the fitted curve at half-maximal effect); details: CHO-K1 GR-EFC translocation, beta-gal luminescence, 2 h
# Outline: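 CHO-K1 cells expressing nuclear EA and GR-ED fragments of b-gal; compounds titrated up to 46 uM final, 2 h at 37 C. GR nuclear translocation read as complemented b-gal luminescence after 1 h RT detection.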
# [14] = biological target: Mitogen-activated protein kinase 10 (Mus musculus) (UniProt Q61831); experiment: JNK3 AlphaScreen Assay (AID 530; active = well fitted curve in either direction with a large enough effect, not every such curve was filed as active;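 also: kinase came from lysate of stimulated human HepG2 cells; signal reports phosphorylation of biotinylated GST-cJun 1-79 at Ser73 with 10 µM ATP; series mostly up to about 57 µM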)
# Outline: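 Activity was read by AlphaScreen after JNK3-containing HepG2 lysate (cytokine pre-activated) phosphorylated biotinylated GST-cJun with 10 uM ATP at room temperature. Phospho-Ser73 cJun antibody with Protein-A acceptor beads provided detection.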
# [15] = biological target: Cytochrome P450 2C9 (Homo sapiens) (UniProt P11712); experiment: qHTS Assay for Inhibitors and Substrates of Cytochrome P450 2C9 (AID 883); also: potency is read from the fitted curve at half-maximal effect; nearly all actives have a fitted effect of over 60% in size
# Outline: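 10nM CYP2C9 + 100uM Luciferin-H (=KM), 25mM KPO4; cpd 10 min 37C; NADPH regen, 60 min 37C; stop/detect with P450 Glo-Buffer 20 min; luminescence. Norm. to 57uM sulphaphenazole as full inhibition.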
# [16] = biological target: Cytochrome P450 3A4 (Homo sapiens) (UniProt P08684); experiment: qHTS Assay for Inhibitors and Substrates of Cytochrome P450 3A4 (AID 884); also: potency is read from the fitted curve at half-maximal effect; nearly all actives have a fitted effect of over 50% in size
# Outline: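 Luminescent readout of luciferin produced by CYP3A4 (20 nM) dealkylation of Luciferin-PPXE, 25 uM (its KM). NADPH-driven reaction ran 60 min at RT after 10 min compound preincubation; data scaled to 57 uM ketoconazole as 100% inhibition.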
# [17] = biological target: Cytochrome P450 3A4 (Homo sapiens) (UniProt P08684); experiment: qHTS Assay for Activators of Cytochrome P450 3A4 (AID 885); also: nearly all actives have a fitted effect of over 65% in size
# Outline: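 Human CYP3A4 dealkylates Luciferin-PPXE to luciferin, which luciferase detection converts to light. Substrate was at its KM (25uM), buffer 200mM KPO4, reaction 60 min at RT.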
# [18] = biological target: Cytochrome P450 2D6 (Homo sapiens) (UniProt P10635); experiment: qHTS Assay for Inhibitors and Substrates of Cytochrome P450 2D6 (AID 891); also: potency is read from the fitted curve at half-maximal effect; nearly all actives have a fitted effect of over 60% in size
# Outline: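 Luminescent read-out of luciferin formed by 5 nM human CYP2D6 demethylating 30 uM Luciferin-ME EGE (Km level) over 60 min at room temperature after NADPH regeneration addition. Data normalized to full inhibition by 1.43 uM quinidine.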
# [19] = biological target: Cytochrome P450 2C19 (Homo sapiens) (UniProt P33261); experiment: qHTS Assay for Inhibitors and Substrates of Cytochrome P450 2C19 (AID 899); also: potency is read from the fitted curve at half-maximal effect; nearly all actives have a fitted effect of over 60% in size
# Outline: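 Luminescent read-out of luciferin formed from Luciferin-H EGE (10uM, equal to KM). Enzyme 5nM in 50mM KPO4; compound added, 10 min at 37C, then NADPH regenerating system for 60 min at 37C. Full inhibition defined by 57uM ketoconazole.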
# [20] = biological target: Lethal(3)malignant brain tumor-like protein 1 (Homo sapiens) (UniProt Q9Y468); experiment: qHTS Assay for the Inhibitors of L3MBTL1: Hit Validation (AID 540279); details: L3MBTL1 methyl-lysine binding inhibition, biochemical qHTS; also: potency is read from the fitted curve at half-maximal effect; nearly all actives have a fitted effect of over 70% in size
# Outline: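 L3MBTL1 (50 nM final) preformed 30 min with biotinylated H3(1-15)K9me1 peptide (75 nM), then compound 30 min at room temperature. Streptavidin donor and nickel chelate acceptor AlphaScreen beads (10 ug/mL each final) added for 30 min before read.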
# [21] = qHTS Assay for the Inhibitors of L3MBTL1: Hit Validationin AlphaScreen Counterscreen (AID 602224)
# Outline: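 Bead-only proximity control lacking target protein. Final 1 nM b-His6 with 10 ug/mL streptavidin donor and 10 ug/mL nickel chelate acceptor beads; 15 min compound exposure, then 30 min dark RT, then AlphaScreen read.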
# [22] = qHTS for Inhibitors of Plasmodium falciparum (DD2) proliferation (AID 504314);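 also: parasite DNA measured by SYBR Green fluorescence after red cell lysis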
# Outline: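 Parasite proliferation measured as SYBR Green signal from Plasmodium DNA, mature erythrocytes lacking DNA. 72 h incubation, 37C; activity scaled between vehicle and 0.29 uM artemisinin, with correction from vehicle-only plates.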
# [23] = qHTS for Inhibitors of Plasmodium falciparum (7G8) proliferation (AID 504316); also: series mostly up to about 6.7 µM; nearly all actives have a fitted effect of over 65% in size
# Outline: as §2
# [24] = qHTS for Inhibitors of Plasmodium falciparum (HB3) proliferation (AID 504318); also: nearly all actives have a fitted effect of over 60% in size
# Outline: as §2
# Sequence of Rap guanine nucleotide exchange factor 3 (Homo sapiens) (O95398 whole entry, looked up): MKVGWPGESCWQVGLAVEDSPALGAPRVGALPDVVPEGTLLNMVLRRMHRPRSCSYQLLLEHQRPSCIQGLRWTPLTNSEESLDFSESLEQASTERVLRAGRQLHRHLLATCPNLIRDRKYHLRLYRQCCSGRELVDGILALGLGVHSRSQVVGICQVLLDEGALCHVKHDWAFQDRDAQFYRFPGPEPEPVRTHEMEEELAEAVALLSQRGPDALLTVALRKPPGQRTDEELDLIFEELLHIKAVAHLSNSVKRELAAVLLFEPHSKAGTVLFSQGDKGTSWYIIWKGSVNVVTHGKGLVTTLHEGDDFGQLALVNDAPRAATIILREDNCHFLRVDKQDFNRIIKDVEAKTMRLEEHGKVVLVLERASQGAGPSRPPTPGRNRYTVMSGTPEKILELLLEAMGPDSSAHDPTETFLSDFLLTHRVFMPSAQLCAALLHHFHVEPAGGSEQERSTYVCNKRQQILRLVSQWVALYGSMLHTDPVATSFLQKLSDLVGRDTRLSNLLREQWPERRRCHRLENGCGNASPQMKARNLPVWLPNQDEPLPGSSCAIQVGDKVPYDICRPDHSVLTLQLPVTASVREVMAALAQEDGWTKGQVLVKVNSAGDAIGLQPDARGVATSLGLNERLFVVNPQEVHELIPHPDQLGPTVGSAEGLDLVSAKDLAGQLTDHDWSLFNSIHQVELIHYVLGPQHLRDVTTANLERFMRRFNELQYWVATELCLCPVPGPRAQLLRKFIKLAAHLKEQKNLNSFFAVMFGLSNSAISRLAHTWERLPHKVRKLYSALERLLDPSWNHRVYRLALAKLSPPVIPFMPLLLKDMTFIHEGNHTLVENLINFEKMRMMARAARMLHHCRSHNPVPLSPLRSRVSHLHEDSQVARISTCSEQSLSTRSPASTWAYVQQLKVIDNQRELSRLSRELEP
# Sequence of Glucocorticoid receptor (Homo sapiens) (P04150 whole entry, looked up, the tested form may be a part): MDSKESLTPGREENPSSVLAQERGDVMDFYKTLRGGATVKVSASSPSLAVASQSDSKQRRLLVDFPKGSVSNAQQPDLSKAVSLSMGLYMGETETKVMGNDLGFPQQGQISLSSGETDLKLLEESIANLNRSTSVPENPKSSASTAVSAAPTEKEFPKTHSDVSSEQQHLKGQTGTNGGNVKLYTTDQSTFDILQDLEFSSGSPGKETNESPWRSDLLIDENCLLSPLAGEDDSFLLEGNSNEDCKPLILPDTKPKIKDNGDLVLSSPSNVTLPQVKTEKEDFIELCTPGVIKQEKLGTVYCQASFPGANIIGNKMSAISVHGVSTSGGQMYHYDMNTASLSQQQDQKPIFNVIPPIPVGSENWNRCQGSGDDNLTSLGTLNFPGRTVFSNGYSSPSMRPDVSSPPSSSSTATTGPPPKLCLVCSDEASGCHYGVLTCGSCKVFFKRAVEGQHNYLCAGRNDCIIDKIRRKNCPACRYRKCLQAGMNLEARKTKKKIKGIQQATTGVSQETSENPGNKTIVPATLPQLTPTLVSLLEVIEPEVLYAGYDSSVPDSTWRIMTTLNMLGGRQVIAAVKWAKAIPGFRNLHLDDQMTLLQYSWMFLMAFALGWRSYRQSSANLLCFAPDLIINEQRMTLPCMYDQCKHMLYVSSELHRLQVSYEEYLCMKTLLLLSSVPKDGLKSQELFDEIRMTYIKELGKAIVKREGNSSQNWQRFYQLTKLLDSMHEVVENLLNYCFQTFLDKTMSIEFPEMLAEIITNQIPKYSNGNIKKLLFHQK
# Sequence of Tumor susceptibility gene 101 protein (Homo sapiens) (Q99816 whole entry, looked up, the tested form may be a part): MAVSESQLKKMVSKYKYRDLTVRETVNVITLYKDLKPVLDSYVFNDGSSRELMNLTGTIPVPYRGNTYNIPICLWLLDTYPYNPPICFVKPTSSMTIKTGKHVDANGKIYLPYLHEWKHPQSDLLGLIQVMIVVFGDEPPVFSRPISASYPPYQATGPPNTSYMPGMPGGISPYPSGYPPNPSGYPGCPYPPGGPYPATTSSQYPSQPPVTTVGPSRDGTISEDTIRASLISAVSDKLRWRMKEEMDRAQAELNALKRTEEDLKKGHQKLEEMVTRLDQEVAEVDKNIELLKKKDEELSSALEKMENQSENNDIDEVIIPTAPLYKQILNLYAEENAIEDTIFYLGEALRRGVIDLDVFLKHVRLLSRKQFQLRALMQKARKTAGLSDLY
# Sequence of Rap guanine nucleotide exchange factor 4 (Homo sapiens) (Q8WZA2 whole entry, looked up): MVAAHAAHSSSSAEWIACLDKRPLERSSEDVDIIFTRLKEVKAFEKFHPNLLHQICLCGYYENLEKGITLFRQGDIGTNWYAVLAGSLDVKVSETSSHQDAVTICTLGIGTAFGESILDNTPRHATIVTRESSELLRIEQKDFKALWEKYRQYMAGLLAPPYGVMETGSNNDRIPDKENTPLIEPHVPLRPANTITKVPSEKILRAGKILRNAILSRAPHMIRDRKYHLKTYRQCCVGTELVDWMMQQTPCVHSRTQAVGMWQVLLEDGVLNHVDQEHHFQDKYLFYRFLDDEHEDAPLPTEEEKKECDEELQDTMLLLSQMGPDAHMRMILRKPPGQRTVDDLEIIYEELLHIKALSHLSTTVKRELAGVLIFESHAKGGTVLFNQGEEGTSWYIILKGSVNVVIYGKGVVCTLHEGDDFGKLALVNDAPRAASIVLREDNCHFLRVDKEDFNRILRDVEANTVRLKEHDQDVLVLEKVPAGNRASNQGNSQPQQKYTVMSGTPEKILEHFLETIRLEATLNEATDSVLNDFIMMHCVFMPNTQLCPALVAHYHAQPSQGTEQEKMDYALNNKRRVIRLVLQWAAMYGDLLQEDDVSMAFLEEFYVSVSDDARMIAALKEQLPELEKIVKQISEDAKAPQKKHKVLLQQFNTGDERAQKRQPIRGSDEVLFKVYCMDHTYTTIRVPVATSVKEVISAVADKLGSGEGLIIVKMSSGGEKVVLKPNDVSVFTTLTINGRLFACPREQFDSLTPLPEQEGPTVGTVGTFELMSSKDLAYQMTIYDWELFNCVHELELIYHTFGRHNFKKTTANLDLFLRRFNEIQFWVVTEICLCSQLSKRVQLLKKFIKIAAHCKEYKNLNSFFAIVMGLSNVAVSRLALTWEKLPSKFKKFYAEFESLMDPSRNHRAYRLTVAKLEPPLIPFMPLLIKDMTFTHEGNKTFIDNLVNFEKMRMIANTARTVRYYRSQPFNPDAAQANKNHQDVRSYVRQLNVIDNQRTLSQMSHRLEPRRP
# Sequence of Cytochrome P450 3A4 (Homo sapiens) (P08684 whole entry, looked up): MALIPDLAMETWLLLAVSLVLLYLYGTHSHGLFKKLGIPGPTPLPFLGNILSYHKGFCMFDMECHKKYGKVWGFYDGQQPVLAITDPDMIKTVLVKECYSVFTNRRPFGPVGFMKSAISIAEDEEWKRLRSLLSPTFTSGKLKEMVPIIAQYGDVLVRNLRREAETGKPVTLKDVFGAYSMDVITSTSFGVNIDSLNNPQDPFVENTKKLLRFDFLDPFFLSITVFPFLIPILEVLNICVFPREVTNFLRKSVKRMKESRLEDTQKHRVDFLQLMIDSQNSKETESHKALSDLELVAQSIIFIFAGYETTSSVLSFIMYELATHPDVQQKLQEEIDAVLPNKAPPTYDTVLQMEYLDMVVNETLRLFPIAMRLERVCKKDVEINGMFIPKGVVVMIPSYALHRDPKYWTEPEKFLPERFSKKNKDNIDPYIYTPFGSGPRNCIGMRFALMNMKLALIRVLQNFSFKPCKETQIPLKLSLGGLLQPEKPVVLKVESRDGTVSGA
# Sequence of Tyrosyl-DNA phosphodiesterase 1 (Homo sapiens) (Q9NUW8 whole entry, looked up): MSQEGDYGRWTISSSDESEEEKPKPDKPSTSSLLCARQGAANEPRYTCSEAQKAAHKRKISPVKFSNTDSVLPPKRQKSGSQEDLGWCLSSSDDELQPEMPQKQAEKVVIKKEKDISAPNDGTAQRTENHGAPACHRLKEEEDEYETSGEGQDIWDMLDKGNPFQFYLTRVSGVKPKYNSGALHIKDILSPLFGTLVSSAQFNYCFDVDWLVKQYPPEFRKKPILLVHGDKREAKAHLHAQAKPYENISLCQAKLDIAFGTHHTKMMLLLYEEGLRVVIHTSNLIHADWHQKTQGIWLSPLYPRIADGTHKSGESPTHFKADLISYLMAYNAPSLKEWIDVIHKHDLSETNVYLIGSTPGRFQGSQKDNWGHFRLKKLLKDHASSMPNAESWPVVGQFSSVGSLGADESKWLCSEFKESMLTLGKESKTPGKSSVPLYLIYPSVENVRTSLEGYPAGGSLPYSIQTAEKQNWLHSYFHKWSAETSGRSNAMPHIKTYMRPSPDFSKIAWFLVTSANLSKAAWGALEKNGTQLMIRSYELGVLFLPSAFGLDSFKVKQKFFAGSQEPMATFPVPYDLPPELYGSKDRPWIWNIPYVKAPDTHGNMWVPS
# Sequence of Cytochrome P450 2D6 (Homo sapiens) (P10635 whole entry, looked up): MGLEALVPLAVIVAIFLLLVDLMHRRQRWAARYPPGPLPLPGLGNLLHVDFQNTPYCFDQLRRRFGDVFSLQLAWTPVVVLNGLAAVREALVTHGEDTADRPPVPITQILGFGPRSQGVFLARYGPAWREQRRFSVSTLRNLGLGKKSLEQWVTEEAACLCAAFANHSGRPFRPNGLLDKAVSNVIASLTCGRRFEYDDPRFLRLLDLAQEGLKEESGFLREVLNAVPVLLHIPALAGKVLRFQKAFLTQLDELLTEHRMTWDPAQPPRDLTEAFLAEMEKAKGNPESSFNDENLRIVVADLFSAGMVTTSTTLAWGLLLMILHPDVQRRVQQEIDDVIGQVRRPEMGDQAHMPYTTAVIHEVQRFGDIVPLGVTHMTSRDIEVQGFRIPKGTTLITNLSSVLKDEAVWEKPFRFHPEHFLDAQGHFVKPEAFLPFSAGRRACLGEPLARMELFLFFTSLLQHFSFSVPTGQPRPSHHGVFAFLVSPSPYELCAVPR
smiles,measurement,setting,value
COC(=O)c1nn(-c2ccccc2)c(Sc2ccc(OC)cc2)c1/C=N/O,Potency,[1],inactive
same,activation,[2],"-5.43% [at 17.1 µM, percent relative to cAMP agonist control]"
same,Potency,[3],inactive
same,"activity change, negative = inhibition",[4],-27.4% [at 30.8 µM]
same,activation,[5],23% [at 30.8 µM]
CCCCn1c(CNC(=O)C23CC4CC(CC(C4)C2)C3)nnc1SCC(=O)Nc1nnc(C)s1,Potency,[1],inactive
same,activation,[2],"3.57% [at 17.1 µM, percent relative to cAMP agonist control]"
same,Potency,[3],inactive
same,activation,[5],1.72% [at 30.8 µM]
O=[N+]([O-])c1cc(CN2CCN(c3cccc(C(F)(F)F)c3)CC2)c2cccnc2c1O,Potency,[1],inactive
same,Potency,[2],inactive
same,Potency,[3],inactive
same,Potency,[4],inactive
same,Potency,[5],inactive
NS(=O)(=O)c1ccc(N=Nc2ccc(=O)[nH]c2O)cc1,Potency,[6],6.31 µM (active)
same,Potency,[1],inactive
same,activation,[2],"-0.407% [at 17.1 µM, percent relative to cAMP agonist control]"
same,Potency,[3],inactive
same,"activity change, negative = inhibition",[4],-5.26% [at 30.8 µM]
same,activation,[5],-0.888% [at 30.8 µM]
O=C1C=C(NCc2ccccc2)c2ccccc2C1=O,Potency,[1],inactive
same,Potency,[2],inactive
same,Potency,[3],15.1 µM (active)
same,Potency,[4],inactive
same,Potency,[5],inactive
CC1(OC(=O)C2CCCC2)C(=O)C=C2C=C(c3ccsc3)N(Cc3ccco3)C=C2C1=O (stereo not drawn),outcome,[7],inactive
same,outcome,[8],inactive
same,Potency,[1],inactive
same,Potency,[2],inactive
same,Potency,[3],inactive
same,Potency,[4],inactive
Cc1cc(=O)oc2ccc(OC(=O)CN3C(=O)c4cccc([N+](=O)[O-])c4C3=O)cc12,Potency,[9],inactive
same,Potency,[1],inactive
same,Potency,[2],inactive
same,Potency,[3],inactive
same,Potency,[4],inactive
same,Potency,[5],inactive
O=C(CCl)N1c2ccccc2Oc2ccc3ccccc3c21,Potency,[9],inactive
same,Potency,[1],inactive
same,Potency,[2],inactive
same,Potency,[3],inactive
same,Potency,[4],inactive
same,Potency,[5],35.5 µM (active)
CC1(C)Cc2c(C#N)c(N3CCN(C(=O)c4ccco4)CC3)nc(-c3ccco3)c2CS1,Potency,[10],> 20.6 µM
same,Potency,[1],inactive
same,Potency,[2],inactive
same,Potency,[3],inactive
same,Potency,[4],inactive
same,Potency,[5],inactive
COc1ccc(OC)c2c1C(=O)c1ccccc1C2=O,Potency,[9],14.6 µM (active)
same,Potency,[1],inactive
same,Potency,[2],inactive
same,Potency,[3],inactive
same,Potency,[4],inactive
COc1cc(OC)c(-c2cc(C(=O)O)ccc2OC)c(OC)c1,Potency,[9],inactive
same,Potency,[1],inactive
same,activation,[2],"1.75% [at 17.1 µM, percent relative to cAMP agonist control]"
same,Potency,[3],inactive
same,"activity change, negative = inhibition",[4],-0.0153% [at 30.8 µM]
same,activation,[5],38.4% [at 30.8 µM]
Cc1cc2nc3c(=O)n(C4CCCCC4)c(=O)[nH]c3nc2cc1N,Potency,[9],0.651 µM (active)
same,Potency,[1],56.2 µM (active)
same,Potency,[2],56.2 µM (active)
same,Potency,[3],inactive
same,Potency,[4],inactive
same,Potency,[5],25.1 µM (active)
O=C1C=C(NCCc2cc(Br)c(O)c(Br)c2)C(=O)c2ncccc21,Potency,[11],> 11.4 µM
same,Potency,[12],3.16 µM (active)
same,Potency,[10],> 46 µM
same,Potency,[13],> 9.22 µM
same,"activity change, negative = inhibition",[14],0.257% [at 11.4 µM]
same,Potency,[15],1.58 µM (active)
same,Potency,[16],3.16 µM (active)
same,"activity change, positive = activation",[17],-62.8% [at 11.4 µM]
same,Potency,[18],1.58 µM (active)
same,Potency,[19],501 nM (active)
same,Potency,[1],inactive
same,activation,[2],"5.19% [at 17.1 µM, percent relative to cAMP agonist control]"
same,Potency,[3],inactive
same,"activity change, negative = inhibition",[4],-20.2% [at 30.8 µM]
same,activation,[5],14.9% [at 30.8 µM]
Cc1ccc(C)c(-c2ccc(=O)n(Cc3ccc(F)cc3Cl)n2)c1,Potency,[1],inactive
same,Potency,[2],inactive
same,Potency,[3],inactive
same,Potency,[4],inactive
same,Potency,[5],inactive
O=c1[nH]c(C2CCN(S(=O)(=O)c3ccccc3F)CC2)nc2c1nnn2Cc1ccc(F)cc1,Potency,[1],inactive
same,Potency,[2],inactive
same,Potency,[3],inactive
same,Potency,[4],inactive
same,Potency,[5],inactive
Cc1ccc(Cn2c(C)nc3c(c2=O)c2nc4ccccc4nc2n3Cc2ccco2)cc1,Potency,[20],23.8 µM (active)
same,outcome,[21],inactive
same,Potency,[1],inactive
same,Potency,[2],inactive
same,Potency,[3],inactive
same,Potency,[4],inactive
same,Potency,[5],inactive
COC(=O)C1=C(C)N(Cc2ccccc2)C(=O)N[C@H]1c1cccc(C(F)(F)F)c1,outcome,[22],inactive
same,outcome,[7],inactive
same,outcome,[23],inactive
same,outcome,[24],inactive
same,outcome,[8],inactive
same,Potency,[1],inactive
same,activation,[2],"7.76% [at 17.1 µM, percent relative to cAMP agonist control]"
same,Potency,[3],inactive
same,"activity change, negative = inhibition",[4],-21.1% [at 30.8 µM]
same,activation,[5],10.2% [at 30.8 µM]
CC(C)CCNc1nc(-c2ccco2)c2c(c1C#N)CCCC2,Potency,[1],inactive
same,Potency,[2],inactive
same,Potency,[3],inactive
same,Potency,[4],inactive
same,Potency,[5],inactive

# Reference: PubChem BioAssay (NCATS)
